In the supplement of paper PMC6992640:
Counter-ions that a name gives are not always drawn. ± gives the standard deviation of the averaged measurements.

What was measured:
Test in all cases: cell viability (% of vehicle); higher = less cytotoxic
Settings in all cases: 10 µM; 72 h
HCI01 = tested on: HCI01 (cells of a triple-negative basal-like breast cancer xenograft)
HCI03 = tested on: HCI03 (cells of an ER-positive luminal breast cancer xenograft)
HCI09 = tested on: HCI09 (cells of a triple-negative luminal androgen receptor type breast cancer xenograft)
HCI11 = tested on: HCI11 (cells of an ER-positive luminal breast cancer xenograft)
HCI13 = tested on: HCI13 (cells of an ER-positive luminal breast cancer xenograft)
HCI16 = tested on: HCI16 (cells of a triple-negative basal-like breast cancer xenograft)
UCD52 = tested on: UCD52 (cells of a triple-negative basal-like breast cancer xenograft)
WHIM2 = tested on: WHIM2 (cells of a triple-negative basal-like breast cancer xenograft)
WHIM30 = tested on: WHIM30 (cells of a triple-negative basal-like breast cancer xenograft)
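Note: PDX cells carrying CMV promoter-driven luciferase, viability read as total photon flux per second by IVIS imaging following D-luciferin, vehicle control 0.1% DMSO.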

CCCOc1ccc(C(=O)OCCN(CC)CC)cc1N.Cl [Proparacaine HCl]
cell viability (HCI01): 99.6 ± 12 | cell viability (HCI03): 165 | cell viability (HCI09): 91 ± 17 | cell viability (HCI11): 91.9 | cell viability (HCI13): 111 ± 5.8 | cell viability (HCI16): 109 | cell viability (UCD52): 102 ± 11 | cell viability (WHIM2): 97.1 ± 7.6 | cell viability (WHIM30): 114 ± 13

CC(C)(C)NCC(O)c1ccc(O)c(CO)c1.O=S(=O)(O)O (stereo unspecified) [Salbutamol Sulfate]
cell viability (HCI01): 103 ± 5.9 | cell viability (HCI03): 104 | cell viability (HCI09): 97.4 ± 19 | cell viability (HCI11): 90.5 | cell viability (HCI13): 106 ± 21 | cell viability (HCI16): 104 | cell viability (UCD52): 85.4 ± 4.9 | cell viability (WHIM2): 92.9 ± 19 | cell viability (WHIM30): 114 ± 6.2

Cn1cc[nH]c1=S [Methimazole]
cell viability (HCI01): 143 ± 11 | cell viability (HCI03): 119 | cell viability (HCI09): 130 ± 23 | cell viability (HCI11): 112 | cell viability (HCI13): 82 ± 21 | cell viability (HCI16): 126 | cell viability (UCD52): 100.1 ± 0.29 | cell viability (WHIM2): 107 ± 2.4 | cell viability (WHIM30): 139 ± 3.8

Nc1ccc(S(=O)(=O)Nc2nccs2)cc1 [Sulfathiazole]
cell viability (HCI01): 102 ± 30 | cell viability (HCI03): 140 | cell viability (HCI09): 93.4 ± 7.8 | cell viability (HCI11): 84.5 | cell viability (HCI13): 197 ± 28 | cell viability (HCI16): 116 | cell viability (UCD52): 96.5 ± 11 | cell viability (WHIM2): 98.2 ± 6.3 | cell viability (WHIM30): 110 ± 8.6

CC1(C)SC2C(NC(=O)Cc3ccccc3)C(=O)N2C1C(=O)[O-].[Na+] (stereo unspecified) [Penicillin G Sodium]
cell viability (HCI01): 170 ± 78 | cell viability (HCI03): 105 | cell viability (HCI09): 91.8 ± 20 | cell viability (HCI11): 105 | cell viability (HCI13): 70.7 ± 9.5 | cell viability (HCI16): 111 | cell viability (UCD52): 99.7 ± 20 | cell viability (WHIM2): 108 ± 14 | cell viability (WHIM30): 109 ± 5.6

OCC(CO)NC1CC(O)(CO)C(O)C(O)C1O (stereo unspecified) [Voglibose]
cell viability (HCI01): 106 ± 13 | cell viability (HCI03): 109 | cell viability (HCI09): 93 ± 17 | cell viability (HCI11): 89.1 | cell viability (HCI13): 58.7 ± 0.94 | cell viability (HCI16): 129 | cell viability (UCD52): 80.3 ± 5.1 | cell viability (WHIM2): 117 ± 27 | cell viability (WHIM30): 110 ± 8.8

CN1CCCC[C@H]1CCN1c2ccccc2Sc2ccc(S(C)=O)cc21.O=S(=O)(O)c1ccccc1 (stereo partly specified) [Mesoridazine Besylate]
cell viability (HCI01): 115 ± 9.3 | cell viability (HCI03): 77.9 | cell viability (HCI09): 132 ± 60 | cell viability (HCI11): 98.2 | cell viability (HCI13): 122 ± 10 | cell viability (HCI16): 106 | cell viability (UCD52): 95.9 ± 8.8 | cell viability (WHIM2): 85.8 ± 21 | cell viability (WHIM30): 103 ± 7.5

CN1C(C(=O)Nc2ccccn2)=C(O)c2sc(Cl)cc2S1(=O)=O [Lornoxicam]
cell viability (HCI01): 95.2 ± 8.9 | cell viability (HCI03): 111 | cell viability (HCI09): 84.7 ± 25 | cell viability (HCI11): 85.6 | cell viability (HCI13): 82.4 ± 9.6 | cell viability (HCI16): 98.4 | cell viability (UCD52): 86.2 ± 5.5 | cell viability (WHIM2): 112 ± 2.6 | cell viability (WHIM30): 99.1 ± 6.5

COc1ccc(-c2ccc3cc(C(=O)O)ccc3c2)cc1C12CC3CC(CC(C3)C1)C2 [Adapalene sodium salt]
cell viability (HCI01): 115 ± 29 | cell viability (HCI03): 81.9 | cell viability (HCI09): 114 ± 37 | cell viability (HCI11): 98.3 | cell viability (HCI13): 183 ± 2.4 | cell viability (HCI16): 158 | cell viability (UCD52): 157 ± 19 | cell viability (WHIM2): 104 ± 10 | cell viability (WHIM30): 96.8 ± 6.8

Cl.Nc1c2c(nc3ccccc13)CCCC2 [Tacrine hydrochloride]
cell viability (HCI01): 81.8 ± 14 | cell viability (HCI03): 119 | cell viability (HCI09): 90.7 ± 4.3 | cell viability (HCI11): 97 | cell viability (HCI13): 87.7 ± 6.4 | cell viability (HCI16): 98.3 | cell viability (UCD52): 96.6 ± 4.1 | cell viability (WHIM2): 76.3 ± 2.9 | cell viability (WHIM30): 87.06 ± 0.45

C=CC[C@@H]1/C=C(\C)C[C@H](C)C[C@H](OC)[C@H]2O[C@@](O)(C(=O)C(=O)N3CCCC[C@H]3C(=O)O[C@H](/C(C)=C/[C@@H]3CC[C@@H](O)[C@H](OC)C3)[C@H](C)[C@@H](O)CC1=O)[C@H](C)C[C@@H]2OC [Tacrolimus (FK506)]
cell viability (HCI01): 55.9 ± 45 | cell viability (HCI03): 112 | cell viability (HCI09): 50.6 ± 16 | cell viability (HCI11): 85.4 | cell viability (HCI13): 99.2 ± 6.4 | cell viability (HCI16): 92 | cell viability (UCD52): 83.4 ± 4.2 | cell viability (WHIM2): 85.9 ± 20 | cell viability (WHIM30): 166 ± 19

COc1ccc2cccc(CCNC(C)=O)c2c1 [Agomelatine]
cell viability (HCI01): 92.5 ± 10 | cell viability (HCI03): 139 | cell viability (HCI09): 99.7 ± 4.7 | cell viability (HCI11): 92.4 | cell viability (HCI13): 89.4 ± 2.2 | cell viability (HCI16): 105 | cell viability (UCD52): 86.1 ± 12 | cell viability (WHIM2): 89.9 ± 20 | cell viability (WHIM30): 136 ± 11

O=C(CCCN1CCC(O)(c2ccc(Cl)cc2)CC1)c1ccc(F)cc1 [Haloperidol]
cell viability (HCI01): 63.3 ± 37 | cell viability (HCI03): 102 | cell viability (HCI09): 86.1 ± 10 | cell viability (HCI11): 90 | cell viability (HCI13): 89.6 ± 9.9 | cell viability (HCI16): 117 | cell viability (UCD52): 61.6 ± 2.5 | cell viability (WHIM2): 90.8 ± 36 | cell viability (WHIM30): 121 ± 8.7

Nc1c(CC(=O)[O-])cccc1C(=O)c1ccc(Br)cc1.[Na+] [Bromfenac Sodium]
cell viability (HCI01): 134 ± 34 | cell viability (HCI03): 104 | cell viability (HCI09): 82.1 ± 13 | cell viability (HCI11): 103 | cell viability (HCI13): 76.6 ± 16 | cell viability (HCI16): 96.2 | cell viability (UCD52): 89 ± 4 | cell viability (WHIM2): 132 ± 25 | cell viability (WHIM30): 111 ± 6.5

O=C(O)c1cc(-c2ccccc2)nc2ccccc12 [Cinchophen]
cell viability (HCI01): 157 ± 2.4 | cell viability (HCI03): 125 | cell viability (HCI09): 104 ± 7.1 | cell viability (HCI11): 107 | cell viability (HCI13): 111 ± 1.3 | cell viability (HCI16): 124 | cell viability (UCD52): 120 ± 4.4 | cell viability (WHIM2): 138 ± 6.4 | cell viability (WHIM30): 139 ± 28

CCCNS(=O)(=O)Nc1ncnc(OCCOc2ncc(Br)cn2)c1-c1ccc(Br)cc1 [Macitentan]
cell viability (HCI01): 75.9 ± 56 | cell viability (HCI03): 109 | cell viability (HCI09): 65 ± 16 | cell viability (HCI11): 91.4 | cell viability (HCI13): 51.7 ± 28 | cell viability (HCI16): 91.8 | cell viability (UCD52): 75.383 ± 0.03 | cell viability (WHIM2): 77.1 ± 37 | cell viability (WHIM30): 101.4 ± 0.41

COc1ccccc1N1CCN(CCCNc2cc(=O)n(C)c(=O)n2C)CC1.Cl [Urapidil HCl]
cell viability (HCI01): 96.7 ± 8.1 | cell viability (HCI03): 125 | cell viability (HCI09): 89.54 ± 0.6 | cell viability (HCI11): 80.2 | cell viability (HCI13): 93.3 ± 1.2 | cell viability (HCI16): 105 | cell viability (UCD52): 97.6 ± 7.3 | cell viability (WHIM2): 98.8 ± 5.4 | cell viability (WHIM30): 111 ± 3.3

CC1=NN(c2ccccc2)C(=O)C1 [Edaravone]
cell viability (HCI01): 80.8 ± 11 | cell viability (HCI03): 108 | cell viability (HCI09): 91.7 ± 13 | cell viability (HCI11): 100 | cell viability (HCI13): 99.37 ± 0.89 | cell viability (HCI16): 113 | cell viability (UCD52): 87.9 ± 16 | cell viability (WHIM2): 83.1 ± 24 | cell viability (WHIM30): 130 ± 10

CO[C@H]1/C=C/O[C@@]2(C)Oc3c(C)c(O)c4c(c3C2=O)C2=NC3(CCN(CC(C)C)CC3)NC2=C(NC(=O)/C(C)=C\C=C\[C@H](C)[C@H](O)[C@@H](C)[C@@H](O)[C@@H](C)[C@H](OC(C)=O)[C@@H]1C)C4=O [Rifabutin]
cell viability (HCI01): 56.1 ± 34 | cell viability (HCI03): 116 | cell viability (HCI09): 57.3 ± 27 | cell viability (HCI11): 83.2 | cell viability (HCI13): 113 ± 16 | cell viability (HCI16): 121 | cell viability (UCD52): 81.2 ± 1.8 | cell viability (WHIM2): 79.1 ± 27 | cell viability (WHIM30): 143 ± 7.7
